Experimental data: ChEMBL document CHEMBL1961873, “Compounds: GSK PKIS; Assays: Nanosyn kinase panel” (2012)

Key:
[1] = target: SRSF protein kinase 1 (Homo sapiens) (UniProt Q96SB4); details: at 0.1 µM
[2] = target: SRSF protein kinase 1 (Homo sapiens) (UniProt Q96SB4); details: at 1 µM
[3] = target: Phosphatidylinositol 4,5-bisphosphate 3-kinase catalytic subunit alpha isoform (Homo sapiens) (UniProt P42336); details: at 0.1 µM
[4] = target: Phosphatidylinositol 4,5-bisphosphate 3-kinase catalytic subunit alpha isoform (Homo sapiens) (UniProt P42336); details: at 1 µM
[5] = target: T1, Phosphatidylinositol 4,5-bisphosphate 3-kinase catalytic subunit delta isoform (Homo sapiens) (UniProt O00329); details: at 0.1 µM
T1 sequence (whole entry): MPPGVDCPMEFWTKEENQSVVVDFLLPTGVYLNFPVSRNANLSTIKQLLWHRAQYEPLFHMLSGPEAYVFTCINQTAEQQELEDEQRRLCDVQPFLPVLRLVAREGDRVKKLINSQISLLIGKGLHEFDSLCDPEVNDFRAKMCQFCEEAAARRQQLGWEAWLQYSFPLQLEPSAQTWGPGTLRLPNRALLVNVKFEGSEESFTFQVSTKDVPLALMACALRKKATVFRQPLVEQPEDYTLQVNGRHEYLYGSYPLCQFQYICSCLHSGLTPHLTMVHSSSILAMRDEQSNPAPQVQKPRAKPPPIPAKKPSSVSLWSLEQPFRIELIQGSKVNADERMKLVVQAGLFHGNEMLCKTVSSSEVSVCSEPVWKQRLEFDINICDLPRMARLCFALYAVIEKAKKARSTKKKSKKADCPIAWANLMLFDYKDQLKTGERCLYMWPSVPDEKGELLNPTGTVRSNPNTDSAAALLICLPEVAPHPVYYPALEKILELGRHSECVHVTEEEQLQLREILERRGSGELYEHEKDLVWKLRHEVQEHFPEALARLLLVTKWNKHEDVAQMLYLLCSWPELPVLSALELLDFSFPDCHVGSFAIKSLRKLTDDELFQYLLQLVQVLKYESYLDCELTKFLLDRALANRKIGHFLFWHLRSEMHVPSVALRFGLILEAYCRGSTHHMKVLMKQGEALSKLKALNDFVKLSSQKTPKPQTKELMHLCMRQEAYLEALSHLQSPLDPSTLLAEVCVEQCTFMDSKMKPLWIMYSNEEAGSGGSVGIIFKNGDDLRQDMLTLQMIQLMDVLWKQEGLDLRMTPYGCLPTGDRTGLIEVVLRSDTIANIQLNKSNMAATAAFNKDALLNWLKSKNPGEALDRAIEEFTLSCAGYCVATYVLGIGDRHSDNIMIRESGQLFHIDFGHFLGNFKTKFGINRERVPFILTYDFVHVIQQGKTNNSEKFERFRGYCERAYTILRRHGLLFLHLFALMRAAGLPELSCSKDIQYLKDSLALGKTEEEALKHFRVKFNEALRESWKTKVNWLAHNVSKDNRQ

[6] = target: T1, Phosphatidylinositol 4,5-bisphosphate 3-kinase catalytic subunit delta isoform (Homo sapiens); details: at 1 µM
[7] = target: Phosphatidylinositol 4-kinase beta (Homo sapiens) (UniProt Q9UBF8); details: at 0.1 µM
Chain of Phosphatidylinositol 4-kinase beta (Homo sapiens) (Q9UBF8 2-816 limits assumed): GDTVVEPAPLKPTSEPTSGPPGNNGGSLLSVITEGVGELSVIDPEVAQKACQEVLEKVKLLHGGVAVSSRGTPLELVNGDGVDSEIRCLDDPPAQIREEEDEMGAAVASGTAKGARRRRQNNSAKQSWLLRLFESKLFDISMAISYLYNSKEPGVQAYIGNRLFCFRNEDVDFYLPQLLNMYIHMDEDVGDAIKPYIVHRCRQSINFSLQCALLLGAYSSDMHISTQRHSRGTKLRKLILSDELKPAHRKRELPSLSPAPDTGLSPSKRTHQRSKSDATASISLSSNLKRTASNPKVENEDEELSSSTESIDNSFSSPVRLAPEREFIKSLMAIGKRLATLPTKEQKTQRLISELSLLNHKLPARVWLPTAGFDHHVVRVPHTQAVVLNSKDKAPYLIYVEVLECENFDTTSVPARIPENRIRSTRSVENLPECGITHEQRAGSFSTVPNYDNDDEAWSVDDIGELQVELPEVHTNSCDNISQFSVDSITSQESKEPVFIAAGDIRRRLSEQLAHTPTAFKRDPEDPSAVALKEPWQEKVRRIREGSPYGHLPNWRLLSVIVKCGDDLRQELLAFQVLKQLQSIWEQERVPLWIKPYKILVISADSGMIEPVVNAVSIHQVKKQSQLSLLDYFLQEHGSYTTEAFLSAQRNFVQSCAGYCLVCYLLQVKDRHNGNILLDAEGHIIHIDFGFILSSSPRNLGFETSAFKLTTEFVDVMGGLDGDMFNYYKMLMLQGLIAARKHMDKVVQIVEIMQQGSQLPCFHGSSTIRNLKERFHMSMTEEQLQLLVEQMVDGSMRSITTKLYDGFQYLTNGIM

[8] = target: Phosphatidylinositol 4-kinase beta (Homo sapiens) (UniProt Q9UBF8); details: at 1 µM
[9] = target: Sphingosine kinase 1 (Homo sapiens) (UniProt Q9NYA1); details: at 0.1 µM;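 also: mean percent inhibition of SPHK1 activity, measured within the GSK PKIS screening panel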
Chain of Sphingosine kinase 1 (Homo sapiens) (Q9NYA1 whole entry): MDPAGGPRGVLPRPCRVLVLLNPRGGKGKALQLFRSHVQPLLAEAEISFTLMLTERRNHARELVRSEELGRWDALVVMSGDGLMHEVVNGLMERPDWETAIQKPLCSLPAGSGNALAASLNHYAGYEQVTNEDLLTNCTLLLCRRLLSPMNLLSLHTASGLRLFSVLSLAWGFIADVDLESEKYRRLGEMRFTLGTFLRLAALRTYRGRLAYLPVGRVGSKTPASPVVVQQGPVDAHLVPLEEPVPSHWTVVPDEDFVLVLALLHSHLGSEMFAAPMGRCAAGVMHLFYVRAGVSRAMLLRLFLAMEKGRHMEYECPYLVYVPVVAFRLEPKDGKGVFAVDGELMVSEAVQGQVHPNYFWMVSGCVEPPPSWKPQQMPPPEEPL

[10] = target: T2, Mitogen-activated protein kinase 12 (Homo sapiens) (UniProt P53778); details: at 1 µM;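 also: values are averaged p38gamma kinase inhibition readings, compounds tested at 1 µM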
T2 sequence (whole entry): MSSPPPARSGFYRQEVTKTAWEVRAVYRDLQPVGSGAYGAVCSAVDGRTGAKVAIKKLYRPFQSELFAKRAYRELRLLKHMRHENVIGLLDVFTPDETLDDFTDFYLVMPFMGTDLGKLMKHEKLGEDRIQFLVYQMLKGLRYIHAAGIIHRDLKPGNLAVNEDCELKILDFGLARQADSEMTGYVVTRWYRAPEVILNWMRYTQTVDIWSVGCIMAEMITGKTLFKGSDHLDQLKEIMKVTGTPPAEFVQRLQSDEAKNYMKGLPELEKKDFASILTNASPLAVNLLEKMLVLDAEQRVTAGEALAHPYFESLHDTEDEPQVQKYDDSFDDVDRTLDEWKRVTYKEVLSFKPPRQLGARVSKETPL

Chain of Phosphatidylinositol 4,5-bisphosphate 3-kinase catalytic subunit alpha isoform (Homo sapiens) (P42336 whole entry, canonical isoform): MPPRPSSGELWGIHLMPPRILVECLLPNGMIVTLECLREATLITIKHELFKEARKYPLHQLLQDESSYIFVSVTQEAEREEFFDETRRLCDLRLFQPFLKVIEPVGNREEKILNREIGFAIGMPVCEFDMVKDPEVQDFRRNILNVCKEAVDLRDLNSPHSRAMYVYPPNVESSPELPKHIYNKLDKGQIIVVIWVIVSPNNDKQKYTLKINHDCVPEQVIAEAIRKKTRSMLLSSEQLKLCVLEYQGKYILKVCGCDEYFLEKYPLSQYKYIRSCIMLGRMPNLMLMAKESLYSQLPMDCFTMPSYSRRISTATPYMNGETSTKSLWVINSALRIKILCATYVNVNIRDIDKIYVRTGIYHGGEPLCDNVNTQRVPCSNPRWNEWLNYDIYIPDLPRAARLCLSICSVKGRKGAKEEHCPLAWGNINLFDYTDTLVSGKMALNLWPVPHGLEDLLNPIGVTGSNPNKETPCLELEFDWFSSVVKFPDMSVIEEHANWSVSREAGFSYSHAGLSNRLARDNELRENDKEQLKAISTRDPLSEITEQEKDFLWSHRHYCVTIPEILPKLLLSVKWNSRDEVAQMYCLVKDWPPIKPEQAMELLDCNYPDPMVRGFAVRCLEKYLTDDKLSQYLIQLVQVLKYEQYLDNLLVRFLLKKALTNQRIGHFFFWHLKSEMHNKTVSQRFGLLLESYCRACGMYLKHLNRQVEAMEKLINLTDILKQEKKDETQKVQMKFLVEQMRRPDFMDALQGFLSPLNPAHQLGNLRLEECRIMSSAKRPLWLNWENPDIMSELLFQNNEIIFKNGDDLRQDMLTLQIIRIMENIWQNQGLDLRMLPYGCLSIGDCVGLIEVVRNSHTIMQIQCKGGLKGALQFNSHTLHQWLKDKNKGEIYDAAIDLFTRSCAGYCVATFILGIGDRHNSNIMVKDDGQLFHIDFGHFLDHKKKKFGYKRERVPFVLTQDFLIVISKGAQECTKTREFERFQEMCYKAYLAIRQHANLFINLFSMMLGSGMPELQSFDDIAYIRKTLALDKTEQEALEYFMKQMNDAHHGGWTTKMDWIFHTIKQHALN
Chain of SRSF protein kinase 1 (Homo sapiens) (Q96SB4 whole entry, canonical isoform): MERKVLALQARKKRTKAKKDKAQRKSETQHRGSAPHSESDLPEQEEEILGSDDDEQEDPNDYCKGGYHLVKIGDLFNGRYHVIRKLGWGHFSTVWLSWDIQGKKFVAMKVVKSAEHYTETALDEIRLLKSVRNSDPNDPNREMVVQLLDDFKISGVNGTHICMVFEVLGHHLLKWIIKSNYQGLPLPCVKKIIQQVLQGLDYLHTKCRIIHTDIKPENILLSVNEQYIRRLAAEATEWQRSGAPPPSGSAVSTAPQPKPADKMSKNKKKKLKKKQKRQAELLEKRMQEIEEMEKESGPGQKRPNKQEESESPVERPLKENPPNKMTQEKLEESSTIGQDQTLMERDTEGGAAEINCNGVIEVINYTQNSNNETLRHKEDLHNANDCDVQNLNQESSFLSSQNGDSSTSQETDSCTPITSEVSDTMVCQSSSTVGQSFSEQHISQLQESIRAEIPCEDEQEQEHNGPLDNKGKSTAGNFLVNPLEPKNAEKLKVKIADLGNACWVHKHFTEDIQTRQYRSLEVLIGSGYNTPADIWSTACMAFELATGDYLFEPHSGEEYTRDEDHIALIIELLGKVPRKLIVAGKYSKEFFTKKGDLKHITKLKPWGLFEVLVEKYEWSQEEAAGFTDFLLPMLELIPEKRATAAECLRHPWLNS

Fc1ccc(-c2ncn(C3CCNCC3)c2-c2ccnc(Oc3ccccc3)n2)cc1
inhibition [1]: -1.48% | inhibition [2]: -1.61% | inhibition [3]: 1.53% | inhibition [4]: 0.06% | inhibition [5]: 0.6% | inhibition [6]: 1.12% | inhibition [7]: 0.91% | inhibition [8]: 2.57% | inhibition [9]: 1.45%

COc1cc2c(cc1Nc1nc(Nc3ccsc3C(N)=O)c3cc[nH]c3n1)N(C(=O)CN(C)C)CCC2
inhibition [10]: 3.18% | inhibition [1]: -1.65% | inhibition [2]: -0.66% | inhibition [3]: -0.16% | inhibition [4]: -1% | inhibition [5]: 0.01% | inhibition [6]: -0.22% | inhibition [7]: -1.18% | inhibition [8]: -3.17% | inhibition [9]: 1.85%

CCn1c(-c2nonc2N)nc2c(C#CC(C)(C)O)ncc(OC[C@@H]3CCCN3)c21
inhibition [10]: 0.35% | inhibition [1]: -1.57% | inhibition [2]: -2.53% | inhibition [3]: -0.15% | inhibition [4]: 0.24% | inhibition [5]: 0.06% | inhibition [6]: 0.22% | inhibition [7]: 0.05% | inhibition [8]: 1.54% | inhibition [9]: -0.8%

CCn1c(-c2nonc2N)nc2c(C#CCN)ncc(OCCCN)c21
inhibition [10]: -2.79% | inhibition [1]: 2.33% | inhibition [2]: 7.14% | inhibition [3]: -0.54% | inhibition [4]: -3.54% | inhibition [5]: -2.56% | inhibition [6]: -5.7% | inhibition [7]: 1.34% | inhibition [8]: -2.08% | inhibition [9]: 0.33%

COc1cccc(-n2ncc3c(N/N=C/c4ccncc4)ncnc32)c1
inhibition [10]: 14.1% | inhibition [1]: -1.14% | inhibition [2]: 4.65% | inhibition [3]: 3.22% | inhibition [4]: 7.14% | inhibition [5]: 2.66% | inhibition [6]: 10% | inhibition [7]: -3.14% | inhibition [8]: 1.7% | inhibition [9]: -0.71%

CCn1c(-c2nonc2N)nc2c(C#CC(C)(C)O)nc(O[C@@H](CN)c3ccccc3)cc21
inhibition [10]: 0.23% | inhibition [1]: -0.59% | inhibition [2]: -3.25% | inhibition [3]: -0.44% | inhibition [4]: 0.33% | inhibition [5]: 2.44% | inhibition [6]: 3.42% | inhibition [7]: 6.5% | inhibition [8]: 1.86% | inhibition [9]: -1.08%

NC(=O)c1sc(-n2cnc3cc(C(F)(F)F)ccc32)cc1OCc1ccccc1Br
inhibition [10]: 1.86% | inhibition [1]: -1.98% | inhibition [2]: -4.1% | inhibition [3]: 0.07% | inhibition [4]: 0.07% | inhibition [5]: 0.65% | inhibition [6]: 1.77% | inhibition [7]: 0.77% | inhibition [8]: -3.13% | inhibition [9]: -0.24%

COc1cc(C=NNc2ncnc3c2cnn3Cc2ccccc2)ccc1O
inhibition [10]: -3.29% | inhibition [1]: 1.24% | inhibition [2]: 0.29% | inhibition [3]: -4.02% | inhibition [4]: -1.81% | inhibition [5]: 3.47% | inhibition [6]: 6.81% | inhibition [7]: -1.09% | inhibition [8]: 2.84% | inhibition [9]: 3.3%

Nc1nonc1-c1nc2cnccc2n1C1CCCCC1
inhibition [10]: 0.39% | inhibition [1]: 1% | inhibition [2]: -0.52% | inhibition [3]: -2.06% | inhibition [4]: -3.54% | inhibition [5]: -1.65% | inhibition [6]: 0.74% | inhibition [7]: 4.2% | inhibition [8]: -2.26% | inhibition [9]: 0%

NS(=O)(=O)c1ccc(-c2ccc3c(NC(=O)C4CC4)n[nH]c3c2)cc1
inhibition [10]: 0.58% | inhibition [1]: -1.31% | inhibition [2]: -2.21% | inhibition [3]: 2.7% | inhibition [4]: 3.32% | inhibition [5]: 3.34% | inhibition [6]: 8.4% | inhibition [7]: -0.87% | inhibition [8]: -1.58% | inhibition [9]: -2.63%

NS(=O)(=O)c1ccc(N/C=C2\C(=O)Nc3ccc4ncsc4c32)cc1
inhibition [10]: 5.04% | inhibition [1]: -3.49% | inhibition [2]: -2.8% | inhibition [3]: 4.87% | inhibition [4]: 7.04% | inhibition [5]: 2.72% | inhibition [6]: 12.7% | inhibition [7]: -2.13% | inhibition [8]: 1.22% | inhibition [9]: 0.04%

CCn1c(-c2nonc2N)nc2c(C#CC(C)(C)O)ncc(OCC3CCNCC3)c21
inhibition [10]: 1.7% | inhibition [1]: -0.7% | inhibition [2]: 1.81% | inhibition [3]: 1.65% | inhibition [4]: 19.5% | inhibition [5]: -0.08% | inhibition [6]: -0.9% | inhibition [7]: 4.18% | inhibition [8]: -3.56% | inhibition [9]: 0%

COc1cccc(COc2cc(-n3cnc4ccccc43)sc2C(N)=O)c1
inhibition [10]: -0.04% | inhibition [1]: -3.25% | inhibition [2]: -2.74% | inhibition [3]: 0.82% | inhibition [4]: 1.56% | inhibition [5]: 1.62% | inhibition [6]: 3.63% | inhibition [7]: 1.38% | inhibition [8]: -0.71% | inhibition [9]: 2.22%

Cc1cc(-c2ccco2)cc(C)c1/C=C/c1cncc(-c2nn[nH]n2)c1
inhibition [10]: 1.3% | inhibition [1]: -0.96% | inhibition [2]: -1.7% | inhibition [3]: -0.22% | inhibition [4]: 6.64% | inhibition [5]: 0.16% | inhibition [6]: -1.23% | inhibition [7]: -1.26% | inhibition [8]: 9.03% | inhibition [9]: 0.73%
